Screening data from PubChem BioAssay.
Mito fusion act: qHTS Assay for Small Molecule Inhibitors of Mitochondrial Division or Activators of Mitochondrial Fusion; AID 485298, 2010; 320,000 compounds, 0.23% hits; S. cerevisiae fusion-defective mutant growth rescue, CellTiterGlo 48 h; Potency, µM (top dose mostly 46.1 µM), without a hit: top-dose growth rescue (activation), actives largely listed as activators; further: % of control where 0% means no effect; nearly all actives have a fitted effect of over 45% in size
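Read-out: ATP-based luminescence (CellTiterGlo, 10 min ambient) reporting growth of fusion-defective ts yeast after 48 hours at 37C on glycerol/ethanol YPEG medium in the presence of compound.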
gsp antagonist: qHTS for Antagonists of gsp, the Etiologic Mutation Responsible for Fibrous Dysplasia/McCune-Albright Syndrome: qHTS; gsp-mutant cells, cAMP HTRF, 30 min; 340,000 compounds, 0.4% hits; Potency, µM (highest dose often 76.9 µM), for inactives: at the highest dose activity change, negative = inhibition, usual class: inhibitors; calls by dose curve; cell line not stated here;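 further: intracellular cAMP measured with PDE inhibitor Ro 20-1724 present during compound exposure; on the % scale 0 is the no-effect control and ±100 the full control effect; nearly all actives have a fitted effect of over 65% in size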
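Cells, 2000/well, grown 16–24 h in DMEM 10% FBS with 0.5 mg/ml G418, then compounds plus […] (300 uM addition stock), 30 min at 37C. cAMP read by HTRF (cAMP-d2 and anti-cAMP antibody-K in lysis buffer) after 30 min RT.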
ALOX12 inh: Primary qHTS assay for inhibitors of human arachidonate 12S-lipoxygenase (ALOX12): Round 2. 580,000 compounds, 1.1% hits. Polyunsaturated fatty acid lipoxygenase ALOX12 (Homo sapiens), P18054. Potency, µM (titrated, usually from 108 µM), for the others: at the top dose activity change, negative = inhibition, actives largely listed as inhibitors. purified 12hLO, xylenol orange hydroperoxide absorbance. AID 1671190, 2021; further: on the % scale 0 is the no-effect control and ±100 the full control effect
Target sequence (P18054 whole entry, looked up): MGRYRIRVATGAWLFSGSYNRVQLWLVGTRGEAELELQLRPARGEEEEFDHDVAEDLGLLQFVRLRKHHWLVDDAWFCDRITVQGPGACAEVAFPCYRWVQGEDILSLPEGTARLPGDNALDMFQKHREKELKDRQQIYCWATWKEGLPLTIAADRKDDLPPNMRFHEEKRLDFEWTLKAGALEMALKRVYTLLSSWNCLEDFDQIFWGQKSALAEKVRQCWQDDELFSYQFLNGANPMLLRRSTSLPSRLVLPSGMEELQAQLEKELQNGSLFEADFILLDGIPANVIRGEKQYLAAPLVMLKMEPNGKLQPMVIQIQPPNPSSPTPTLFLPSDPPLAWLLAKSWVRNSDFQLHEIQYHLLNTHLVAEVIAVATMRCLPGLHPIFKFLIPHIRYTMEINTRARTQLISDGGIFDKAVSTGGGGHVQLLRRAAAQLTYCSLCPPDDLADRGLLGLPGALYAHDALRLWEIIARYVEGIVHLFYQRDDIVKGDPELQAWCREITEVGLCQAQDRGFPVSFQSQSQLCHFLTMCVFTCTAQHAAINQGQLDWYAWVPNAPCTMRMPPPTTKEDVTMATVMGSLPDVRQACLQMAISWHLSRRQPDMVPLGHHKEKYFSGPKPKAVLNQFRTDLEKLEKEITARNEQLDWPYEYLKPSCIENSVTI
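Purified human 12hLO at 150 nM in 25 mM Hepes, 0.01% Triton X-100, pH 7.0, preincubated 15 min at room temperature with compound. Reaction started with 40 uM arachidonic acid, 30 min at room temperature. Hydroperoxide measured by Fe-xylenol orange, 573/405 nm absorbance ratio.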
gsp agonist: qHTS for Agonist of gsp, the Etiologic Mutation Responsible for Fibrous Dysplasia/McCune-Albright Syndrome: qHTS; 340,000 compounds, 0.13% hits; gsp mutant cells, cAMP HTRF, 30 min; Potency, µM (titrated, usually from 76.9 µM), for inactives: at the top dose activation (cAMP increase), most hits filed as activators; AID 624287, 2012; active means well fitted activation curve with a large enough effect; inconclusive means small, poorly fitted or top-dose-only effect, or another doubt; inactive means no such curve, though single readings can be large or run the other way; cell line not stated here;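 further: phosphodiesterase inhibitor Ro 20-1724 added with compounds to block cAMP breakdown; nearly all actives have a fitted effect of over 60% in size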
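Cells stably selected in G418 were plated at 2000/well, grown 16-24 hr, then given compounds in DMSO with the PDE inhibitor […] (300 uM solution added) for 30 min at 37C; cAMP was read by HTRF.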
FUS suppressor: qHTS for Suppressors of FUS Proteinopathy: Primary screen using FUS-linked yeast assay. AID 1347120, 2019. Potency, µM (titrated, usually from 76.6 µM), actives largely listed as activators. S. cerevisiae FUS-expressing, growth rescue, OD600, 24 h. 390,000 compounds, 0.24% hits;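 further: plate controls were DMSO vehicle for no effect and reference control for full effect; nearly all actives have a fitted effect of over 55% in size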
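Yeast expressing FUS under galactose induction, OD 0.005 in 2% galactose medium; compounds in a dilution series, 24 h at 30C. Growth rescue by absorbance at 600 nm; CP55940 positive control, DMSO negative.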
An asterisk follows results filed as active; i = inactive; ? = inconclusive; . = no result shown; [ ] = remark or other dose. In the library only some 1.6% were active in any assay of this set; here they are far more common. Unless noted, the call rests on the fitted dose curve; in most records, active means well fitted curve in the direction sought with a large enough effect; inconclusive means small, poorly fitted or top-dose-only effect, or another doubt; inactive means no such curve, though single readings can be large; an effect the other way counts as inactive or inconclusive. Potency means the concentration at half of the fitted maximal effect.

SMILES | Mito fusion act | gsp antagonist | ALOX12 inh | gsp agonist | FUS suppressor
O=C(CNS(=O)(=O)Cc1ccccc1)NCc1ccccc1 | -2.0% | 4.4% | 17.4% | 5.9%[15.4 µM] | i
Cc1ccc2[nH]c(=O)c(CN(C)S(=O)(=O)c3ccc(Cl)cc3)cc2c1 | . | . | 5.3% | . | .
CC(NC(=O)Nc1nnc(C(F)(F)F)s1)(C(F)(F)F)C(F)(F)F | -21.8% | 6.31µM* | -2.9% | ? | i
CCN(CC)S(=O)(=O)c1cccc(C(=O)Nc2cc(C)on2)c1 | -5.7% | 50.1µM* | -5.6% | 15.9% | i
CCCCN(C)CCCNC(=O)c1cc(=O)[nH]c2ccc(S(=O)(=O)N3CCCCC3C)cc12 (stereo not given) | 35.5µM* | 7.2% | -2.8% | 31.3% | i
Cc1ccc(C2=C(O)C(=O)C(c3ccc(C)cc3)=C(O)C2=O)cc1 | . | -18.7% | 1.12µM* | 15.9% | .
Cc1ccc(-n2nc3ccc(NC(=S)NC(=O)/C=C/c4ccco4)cc3n2)cc1 | -2.4% | 19.8% | ? | 0.0% | i
Cc1cc(/C=C2\SC(=S)NC2=O)c(C)[nH]1 | 7.2% | -25.2% | ? | -5.2% | i
Cc1cccc(NC(=S)NCCc2ccccc2)n1 | 5.4% | . | 20µM* | -14.9%[15.4 µM] | i
S=c1[nH]nc(COc2ccccc2)n1/N=C/c1ccccn1 | -2.0% | ? | 1.58µM* | 14.9% | .
c1ccc(CN2CCN(c3nc(NCc4ccco4)c4ccccc4n3)CC2)cc1 | 18.1% | -4.6% | 39.8µM* | ? | .
O=S(Cc1ccccc1)Cc1ccc(F)cc1 (stereo not given) | . | . | 2.2% | . | .
COCCNC(=S)N/N=C(\C)c1ccc(Cl)c(Cl)c1 | -0.3% | -2.4% | ? | -8.5% | i
c1ccc(CNc2c(-c3cccc(SC4CCCCC4)c3)nc3ccccn23)cc1 | . | ? | 14.1µM* | . | ?
Oc1ccc(Nc2nc(-c3ccc4ccccc4c3)cs2)cc1 | 22.4% | . | 17.8µM* | . | .
COc1cc(-c2cc3nc4ccccc4n3c(N)c2C#N)cc(OC)c1OC | 10.6% | 12.5% | 4.6% | 28.2µM* | i
OCCN1CCN(c2nc(NCc3ccco3)c3ccccc3n2)CC1 | -1.5% | -1.3% | ? | 7.7% | i
CN(C(=S)Nc1ccc(SC(F)F)cc1)C(c1ccccc1)c1ccccc1 | -19.7% | 6.31µM* | 50.1% | 2.1% | i
CC(=O)C1=C(O)C(=O)N(c2cccc(Br)c2)C1c1ccccc1Cl (stereo not given) | -0.6% | 9.4% | 17.8µM* | ? | i
